Common to all, as to parameters: scale not given: direction of the effect not stated beside the values
The target of test [1] is Protein translocase subunit SecA (Escherichia coli (strain K12)) (UniProt P10408). In words: Assay to Identify E. coli SecA ATPase Inhibitors. In kind it is functional. The note with it: 30 µM.
Test [2] has as its target T1, Ubiquitin-activating enzyme e1, putative (Leishmania donovani (strain BPK282A1)) (UniProt E9BSI1).
T1 sequence (whole entry): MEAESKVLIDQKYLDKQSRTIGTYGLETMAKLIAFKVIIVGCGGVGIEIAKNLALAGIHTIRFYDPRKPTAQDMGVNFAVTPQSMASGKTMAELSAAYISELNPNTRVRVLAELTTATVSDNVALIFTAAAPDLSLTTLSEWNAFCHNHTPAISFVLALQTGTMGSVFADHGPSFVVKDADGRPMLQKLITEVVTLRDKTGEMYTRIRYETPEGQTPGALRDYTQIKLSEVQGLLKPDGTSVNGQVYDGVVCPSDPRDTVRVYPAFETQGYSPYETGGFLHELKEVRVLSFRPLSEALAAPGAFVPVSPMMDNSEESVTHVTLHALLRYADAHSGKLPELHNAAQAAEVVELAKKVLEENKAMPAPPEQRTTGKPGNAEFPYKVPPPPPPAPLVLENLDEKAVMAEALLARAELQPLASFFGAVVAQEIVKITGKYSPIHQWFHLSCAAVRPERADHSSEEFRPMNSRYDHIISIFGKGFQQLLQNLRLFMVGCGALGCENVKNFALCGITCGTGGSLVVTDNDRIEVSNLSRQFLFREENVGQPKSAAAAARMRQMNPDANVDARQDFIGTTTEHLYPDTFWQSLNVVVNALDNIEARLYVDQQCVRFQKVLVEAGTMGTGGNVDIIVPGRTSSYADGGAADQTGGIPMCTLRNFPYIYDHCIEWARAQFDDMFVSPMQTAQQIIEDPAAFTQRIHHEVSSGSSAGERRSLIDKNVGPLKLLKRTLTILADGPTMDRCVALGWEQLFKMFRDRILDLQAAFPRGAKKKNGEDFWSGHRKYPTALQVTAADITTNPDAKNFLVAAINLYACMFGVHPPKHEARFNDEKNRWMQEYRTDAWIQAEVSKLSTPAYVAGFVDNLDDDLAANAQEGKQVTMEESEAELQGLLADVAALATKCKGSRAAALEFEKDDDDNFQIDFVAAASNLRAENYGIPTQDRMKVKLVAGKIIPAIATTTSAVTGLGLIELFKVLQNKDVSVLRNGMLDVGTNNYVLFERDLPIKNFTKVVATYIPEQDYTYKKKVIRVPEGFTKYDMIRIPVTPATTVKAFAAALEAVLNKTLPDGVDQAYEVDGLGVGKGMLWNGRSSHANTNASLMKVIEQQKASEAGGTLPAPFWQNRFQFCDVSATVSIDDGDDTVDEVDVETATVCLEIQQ
As to the kind of experiment: Leishmania donovani Ubiquitin Activating Enzyme (LdE1). To be noted: 30 µM. It is filed as functional.

In test [3] the target is AMP-activated protein kinase, AMPK (Homo sapiens) (UniProt P54646+O43741+P54619+Q9UGJ0+Q9Y478+Q13131+Q9UGI9). In words: AMP-dependent Kinase enzyme assay. An in vitro enzyme assay that detects ADP turnover that is directly proportional to AMPK activity. This uses naive AMPK that is activated during the assay with MK-8722. In kind it is functional. To be noted: 30 µM.
In test [4] the target is Sialic acid-binding Ig-like lectin 9 (Homo sapiens) (UniProt Q9Y336). In words: Hs-Siglec9 ALPHAscreen SOP 20170721. The note with it: 10 µM.
Sequence of Sialic acid-binding Ig-like lectin 9 (Homo sapiens) (Q9Y336 whole entry): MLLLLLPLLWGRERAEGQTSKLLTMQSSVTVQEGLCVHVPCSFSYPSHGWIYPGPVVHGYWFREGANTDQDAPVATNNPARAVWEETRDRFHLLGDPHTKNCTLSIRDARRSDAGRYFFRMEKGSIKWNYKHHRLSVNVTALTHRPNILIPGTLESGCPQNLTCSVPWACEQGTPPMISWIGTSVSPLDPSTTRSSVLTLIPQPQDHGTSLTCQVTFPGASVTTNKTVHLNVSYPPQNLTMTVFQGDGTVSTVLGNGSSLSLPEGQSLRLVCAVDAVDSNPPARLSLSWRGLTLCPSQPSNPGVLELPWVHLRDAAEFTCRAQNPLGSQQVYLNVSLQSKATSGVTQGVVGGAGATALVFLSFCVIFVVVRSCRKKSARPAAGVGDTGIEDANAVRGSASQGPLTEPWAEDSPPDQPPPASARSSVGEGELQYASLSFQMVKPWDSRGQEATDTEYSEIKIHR
For another test, the system named is Trypanosoma cruzi. In words: Trypanosoma cruzi phosphomannomutase and mannose-1-phosphate guanylyltransferase assay. In kind it is functional. The note with it: 10 µM.
In test [5] the target is T2, Arginase-2, mitochondrial (Homo sapiens) (UniProt P78540).
T2 sequence (whole entry): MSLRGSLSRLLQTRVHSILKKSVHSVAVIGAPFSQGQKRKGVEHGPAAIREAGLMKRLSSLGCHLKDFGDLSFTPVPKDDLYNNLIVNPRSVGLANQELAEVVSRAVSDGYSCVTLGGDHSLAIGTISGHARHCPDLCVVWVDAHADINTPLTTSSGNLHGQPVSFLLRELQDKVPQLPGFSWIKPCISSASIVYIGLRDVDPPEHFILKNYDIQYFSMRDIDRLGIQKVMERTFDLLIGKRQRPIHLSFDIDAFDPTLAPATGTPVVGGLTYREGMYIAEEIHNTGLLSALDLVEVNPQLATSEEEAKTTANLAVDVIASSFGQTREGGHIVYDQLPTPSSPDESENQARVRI
As to the kind of experiment: in vitro enzyme assay to detect the production of urea directly proportional to the activity of Arginase II. Note: in the data most compounds retested in dose-response had high values. To be noted: 33.3 µM. In kind it is functional.

The target of test [6] is T3, Proteasome subunit beta (Trypanosoma cruzi) (UniProt O96673).
T3 sequence (whole entry): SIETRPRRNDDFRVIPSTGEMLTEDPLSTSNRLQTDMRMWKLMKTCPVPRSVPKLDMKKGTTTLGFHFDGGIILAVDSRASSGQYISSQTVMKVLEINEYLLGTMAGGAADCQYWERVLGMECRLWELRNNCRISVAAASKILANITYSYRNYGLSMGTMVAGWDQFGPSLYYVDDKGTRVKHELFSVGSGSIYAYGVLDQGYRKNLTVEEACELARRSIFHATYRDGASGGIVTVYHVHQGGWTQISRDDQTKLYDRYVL
In words: Trypanosoma cruzi proteasome chymotrypsin-like activity (TcProtChymo) assay. Note: in the data most compounds retested in dose-response had high values. In kind it is functional. The note with it: 9.37 µM.

The next test is filed under the species Homo sapiens. In words: To identify inhibition of the IFN signalling (Jak-Stat) pathway via expression of an eGFP reporter gene under the control of an IFN-stimulated response element (ISRE) containing MxA promoter. It is filed as functional. The note with it: 30 µM. A general note: Reporter assays use an easily measured gene product as a stand-in for the process of interest.

Test [7] addresses T4, Tyrosyl-tRNA synthetase, putative (Trypanosoma cruzi (strain CL Brener)) (UniProt Q4DSP6).
T4 sequence (whole entry): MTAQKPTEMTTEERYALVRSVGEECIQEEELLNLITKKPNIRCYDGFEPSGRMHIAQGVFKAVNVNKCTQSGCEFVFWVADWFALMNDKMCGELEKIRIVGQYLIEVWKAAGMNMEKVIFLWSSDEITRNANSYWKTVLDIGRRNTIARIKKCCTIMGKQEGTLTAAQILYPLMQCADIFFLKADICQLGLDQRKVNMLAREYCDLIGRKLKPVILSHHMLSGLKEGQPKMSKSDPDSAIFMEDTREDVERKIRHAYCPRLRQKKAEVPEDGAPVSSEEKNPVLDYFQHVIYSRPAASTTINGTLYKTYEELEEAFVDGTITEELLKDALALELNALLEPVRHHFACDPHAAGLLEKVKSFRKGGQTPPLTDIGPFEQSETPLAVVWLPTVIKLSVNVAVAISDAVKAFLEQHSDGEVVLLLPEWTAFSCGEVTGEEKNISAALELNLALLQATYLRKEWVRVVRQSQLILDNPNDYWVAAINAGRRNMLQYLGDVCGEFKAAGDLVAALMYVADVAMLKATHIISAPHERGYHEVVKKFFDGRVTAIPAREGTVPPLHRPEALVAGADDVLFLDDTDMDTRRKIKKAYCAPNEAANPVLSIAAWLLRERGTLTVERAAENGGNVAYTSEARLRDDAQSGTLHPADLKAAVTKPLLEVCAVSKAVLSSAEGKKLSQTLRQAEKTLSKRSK
In words: Trypanosoma cruzi tyrosyl tRNA synthetase (TcYRS) _High Tyrosine SOP. Note: in the data most compounds retested in dose-response had high values. It is filed as functional. To be noted: 30 µM.

The target of test [8] is T4, Tyrosyl-tRNA synthetase, putative (Trypanosoma cruzi (strain CL Brener)). In words: Trypanosoma cruzi tyrosyl tRNA synthetase (TcYRS) SOP. The note with it: 30 µM. In kind it is functional.
The target of test [9] is Chromo domain-containing protein 1 (Saccharomyces cerevisiae (strain ATCC 204508 / S288c) (Baker's yeast)) (UniProt P32657). As to the kind of experiment: ScCHD-1 Enzyme Inhibition Assay. Note: in the data most compounds retested in dose-response had high values. It is filed as functional. To be noted: 30 µM.
Sequence of Chromo domain-containing protein 1 (Saccharomyces cerevisiae (strain ATCC 204508 / S288c) (Baker's yeast)) (P32657 whole entry, the tested form may be a part): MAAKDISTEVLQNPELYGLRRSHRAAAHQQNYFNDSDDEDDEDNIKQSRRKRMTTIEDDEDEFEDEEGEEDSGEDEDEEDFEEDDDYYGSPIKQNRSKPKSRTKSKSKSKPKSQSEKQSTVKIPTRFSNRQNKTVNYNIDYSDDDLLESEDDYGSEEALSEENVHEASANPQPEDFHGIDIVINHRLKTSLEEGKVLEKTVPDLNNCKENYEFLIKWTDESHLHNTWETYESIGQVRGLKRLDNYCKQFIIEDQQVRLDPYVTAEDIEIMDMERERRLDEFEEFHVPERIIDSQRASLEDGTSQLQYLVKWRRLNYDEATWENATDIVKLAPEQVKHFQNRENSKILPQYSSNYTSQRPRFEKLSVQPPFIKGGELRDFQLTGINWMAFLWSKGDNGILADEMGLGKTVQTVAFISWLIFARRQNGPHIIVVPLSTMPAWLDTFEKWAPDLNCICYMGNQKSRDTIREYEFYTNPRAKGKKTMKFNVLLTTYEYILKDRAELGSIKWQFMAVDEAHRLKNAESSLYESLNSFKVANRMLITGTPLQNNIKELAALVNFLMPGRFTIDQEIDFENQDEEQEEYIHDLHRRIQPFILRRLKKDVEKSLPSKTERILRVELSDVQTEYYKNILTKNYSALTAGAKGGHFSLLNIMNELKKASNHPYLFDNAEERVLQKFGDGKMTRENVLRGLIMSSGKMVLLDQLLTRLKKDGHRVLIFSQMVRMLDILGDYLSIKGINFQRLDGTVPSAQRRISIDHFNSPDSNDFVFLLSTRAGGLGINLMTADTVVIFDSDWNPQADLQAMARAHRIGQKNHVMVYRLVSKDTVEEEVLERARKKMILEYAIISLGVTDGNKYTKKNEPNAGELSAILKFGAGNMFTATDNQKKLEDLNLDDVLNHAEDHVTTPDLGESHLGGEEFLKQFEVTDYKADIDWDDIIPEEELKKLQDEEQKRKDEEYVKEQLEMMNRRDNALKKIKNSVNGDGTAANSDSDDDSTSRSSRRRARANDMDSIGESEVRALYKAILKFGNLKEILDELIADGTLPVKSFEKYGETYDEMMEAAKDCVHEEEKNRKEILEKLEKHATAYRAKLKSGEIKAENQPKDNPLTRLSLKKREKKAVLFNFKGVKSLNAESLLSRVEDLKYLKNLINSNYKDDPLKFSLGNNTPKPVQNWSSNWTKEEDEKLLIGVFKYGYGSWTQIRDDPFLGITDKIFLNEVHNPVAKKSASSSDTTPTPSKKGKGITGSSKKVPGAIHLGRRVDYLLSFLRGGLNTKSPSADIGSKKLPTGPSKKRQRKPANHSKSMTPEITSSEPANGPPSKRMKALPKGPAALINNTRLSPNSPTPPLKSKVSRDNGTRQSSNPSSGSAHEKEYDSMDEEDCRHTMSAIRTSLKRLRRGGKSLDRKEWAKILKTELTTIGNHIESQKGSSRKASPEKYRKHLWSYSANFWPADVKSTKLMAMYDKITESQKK

Our source for the Percent Effect values is ChEMBL document CHEMBL3988442, “University of Dundee, Small-Polar-MMV Screening Library” (2021).

For some of these results: Potency and affinity values are given separately.

Sequence of Protein translocase subunit SecA (Escherichia coli (strain K12)) (P10408 whole entry): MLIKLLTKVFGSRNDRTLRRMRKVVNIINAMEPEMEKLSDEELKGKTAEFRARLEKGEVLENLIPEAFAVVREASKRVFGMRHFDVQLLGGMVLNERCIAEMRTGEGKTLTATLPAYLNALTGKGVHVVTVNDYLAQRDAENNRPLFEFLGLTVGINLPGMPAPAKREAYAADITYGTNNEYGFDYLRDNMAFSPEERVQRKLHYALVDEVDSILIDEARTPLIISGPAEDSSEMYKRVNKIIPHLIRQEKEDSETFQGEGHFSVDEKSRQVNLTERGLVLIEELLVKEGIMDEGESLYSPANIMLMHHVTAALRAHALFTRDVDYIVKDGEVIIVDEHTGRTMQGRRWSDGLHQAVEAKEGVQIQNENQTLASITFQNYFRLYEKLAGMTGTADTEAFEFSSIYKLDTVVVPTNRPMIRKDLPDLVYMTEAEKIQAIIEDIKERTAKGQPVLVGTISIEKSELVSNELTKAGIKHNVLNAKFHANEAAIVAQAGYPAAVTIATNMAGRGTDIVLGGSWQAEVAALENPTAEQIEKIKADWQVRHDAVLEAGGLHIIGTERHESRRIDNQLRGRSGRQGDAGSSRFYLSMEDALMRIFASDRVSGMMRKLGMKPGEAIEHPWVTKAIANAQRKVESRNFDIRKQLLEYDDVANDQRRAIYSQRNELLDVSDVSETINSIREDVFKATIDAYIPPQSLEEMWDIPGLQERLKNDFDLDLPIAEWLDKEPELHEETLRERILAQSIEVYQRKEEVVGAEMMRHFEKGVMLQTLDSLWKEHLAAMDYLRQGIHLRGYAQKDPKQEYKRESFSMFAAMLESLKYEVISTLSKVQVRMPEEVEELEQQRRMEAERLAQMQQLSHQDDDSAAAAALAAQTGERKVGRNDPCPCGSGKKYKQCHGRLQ

Turning to `Cc1cc(F)ccc1CN1CCCC2(C1)OCCO2`, the Percent Effect in [1] was -1.89%; in [2] it was 2.7%; in test [3], -1.85%; in [4] it was -3.22%; in the test with Trypanosoma cruzi it was 0.391%; in [5] it was 1.67%. The Percent Effect in [6] was 6.34%; in the test listed under Homo sapiens, 1.71%; in test [7], 2.97%; in [8], -3.66%; in test [9], -3.73%.
With `COCC1CC2(CCN(C(=O)c3occc3C)CC2)CO1` (stereo unspecified), the Percent Effect was -0.186% in test [1]; 2.6% in [2]; 22.5% in test [3]; 0.84% in test [4]; -6.61% in the test with Trypanosoma cruzi; 4.52% in test [5]. Moreover, the Percent Effect in [6] was 3.65%; in the test filed under Homo sapiens, 5.99%; in test [7], -2.12%; in test [8], -1.28%; in test [9] it was -1.99%.
Consider `CC1(NC(=O)Cc2csc(C(C)(C)C)n2)CCS(=O)(=O)C1` (stereo unspecified), for which the Percent Effect in [1] is -7.31%; in test [2], 19.2%; in test [3], -17.7%; in test [4], 20.2%; in the test on Trypanosoma cruzi, 9.01%; in test [5], 7.27%. The Percent Effect is 13.7% in test [6]; 17.5% in the test listed under Homo sapiens; 4.3% in test [7]; 17.5% in test [8]; -4.8% in test [9].
As for `COc1ccccc1C(=O)NC(C)CC(=O)O` (stereo unspecified), the Percent Effect in test [1] is -6.61%; in test [2] it was 11.4%; in [3], 1.36%; in test [4] it was -1.14%; with Trypanosoma cruzi, 1.74%; in test [5], 1.07%. For the same compound, the Percent Effect in test [6] is 2.92%; in the test filed under Homo sapiens it was 12.6%; in test [7], 5.21%; in test [8], 15.2%; in test [9], -12.9%.
For the compound `CCOCCN1CCN(Cc2cccc(C(=O)N(C)C)c2)CC1`, the Percent Effect in test [1] was -10.3%; in test [2], 0%; in [3] it was -8.88%; in test [4], 18%; in the test on Trypanosoma cruzi, 9.38%; in [5], -2.03%. In addition, the Percent Effect in [6] worked out at 0%; in the test filed under Homo sapiens, 2.86%; in test [7], 6.93%; in [8] it was 23.2%; in test [9], 46.2%.
Consider `C=Cc1ccc(C(=O)N2CCCC(Nc3ccc(OC)cc3)C2)cc1` (stereo unspecified), for which the Percent Effect in test [1] is -0.54%; in test [2], 8.11%; in [3], 29%; in test [4] it was 18.1%; with Trypanosoma cruzi, 5.41%; in test [5], -1.43%. Also, the Percent Effect in test [6] was 3.28%; in the test listed under Homo sapiens, 12.3%; in [7] it was 10.1%; in test [8], 19.5%; in [9], -8.46%.
On to `CCc1cnc(CN(C(C)=O)C2CCN(CCc3cnn(C)c3)C2)o1` (stereo unspecified), for which the Percent Effect is -2.73% in [1]; 18.4% in [2]; -1.21% in test [3]; -1.24% in [4]; -1.21% in the test on Trypanosoma cruzi; 2.16% in test [5]. Besides, the Percent Effect in [6] is 9.56%; in the test filed under Homo sapiens it was -1.17%; in [7], 7.39%; in test [8], 18.5%; in test [9], -6.82%.
Consider `NC(=O)NCC1CCCCN1C(=O)c1cccc(C(F)(F)F)c1` (stereo unspecified), for which the Percent Effect was -6.54% in test [1]; 21.1% in test [2]; -2.74% in test [3]; 13.3% in test [4]; 4.95% in the test with Trypanosoma cruzi; -6.47% in test [5]. Also, the Percent Effect in test [6] is 2.79%; in the test filed under Homo sapiens, -1.19%; in test [7], 5.42%; in test [8], 16.1%; in [9], -9.06%.
As to `CC(C)COCC(NC(=O)c1cccnc1)c1ccco1` (stereo unspecified), the Percent Effect in test [1] is -5.15%; in test [2], 10.8%; in test [3], -37.5%; in test [4], 3.03%; with Trypanosoma cruzi, 0.0943%; in [5] it was -4.01%. The Percent Effect in test [6] is -0.54%; in the test listed under Homo sapiens it was 16.3%; in [7], 9.36%; in test [8] it was 11.1%; in test [9], -5.14%.
For the compound `CCCNC(=O)CSc1nnc2[nH]c(=O)cc(CC)n12`, the Percent Effect was -1.19% in test [1]; 19.2% in [2]; -3.66% in [3]; 6.46% in test [4]; 1.37% in the test with Trypanosoma cruzi; -1.36% in [5]. Also, the Percent Effect in test [6] is 15.4%; in the test filed under Homo sapiens, 10.2%; in [7] it was 7.53%; in test [8] it was 17.5%; in test [9], -7.28%.
`CCc1nc2n(n1)CC(NCc1ncc(-c3ccccc3)o1)CC2` (stereo unspecified): the Percent Effect was -1.59% in test [1]; -2.63% in [2]; 0.215% in test [3]; 5.65% in [4]; 1.21% in the test on Trypanosoma cruzi; 1.8% in [5]. Further, the Percent Effect is 4.65% in test [6]; -5.2% in the test filed under Homo sapiens; 3.45% in test [7]; -23.5% in [8]; -5.56% in [9].
